Measured values taken from the supplement of paper PMC12636033.
± gives the standard deviation of the averaged measurements. Over roughly 33,000 sequences, “E-score (rank enrichment, -0.5 to 0.5)” has its median near -0.0068; the highest 2% begin near 0.24. The entries come from a sample that favours the highest values as a whole.

The sequences below were run on muMax20 (Max(13-93) K31hArg/K57hArg, M65Nle) (assay: PBM 8-mer E-score (E-score (rank enrichment, -0.5 to 0.5)); higher = stronger preferential binding).
Method: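 Protein binding microarray (universal PBM chip covering all 10-mers in fixed probe flanks) with chemically synthesized human Max(13-93) bHLH-LZ analogs (not full-length Max) bearing noncanonical residues (hArg, Tha, Aib, Nle at 65) and aromatic Cys staples. Read-out per 8-mer (and its reverse complement): E-score (rank-based enrichment, -0.5 to 0.5) and Z-score of median probe intensity.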

Row | Sequence | PBM 8-mer E-score
1 | CAGACACG | -0.0512 ± 0.046
2 | CGTGAAAA | 0.213 ± 0.11
3 | ATATATAA | 0.288 ± 0.052
4 | CGCGTGAA | 0.00405 ± 0.02
5 | CAAAGCTG | 0.0952 ± 0.083
6 | AAAGAAAG | 0.084 ± 0.006
7 | CACATACA | 0.112 ± 0.072
8 | ATATTAAT | 0.238 ± 0.075
9 | ATTACAGC | -0.00666 ± 0.05
10 | CACATGGA | 0.238 ± 0.15
11 | ATACGTAC | 0.188 ± 0.074
12 | ATCACCAG | -0.0679 ± 0.034
13 | AAGCATGC | 0.254 ± 0.074
14 | CGTTACCA | 0.124 ± 0.012
15 | CTTTAGGC | -0.158 ± 0.011
16 | ACACGTAT | 0.218 ± 0.052
17 | GCTTTTCA | 0.0793 ± 0.013
18 | CTGTTTGA | 0.143 ± 0.011
19 | CACACGCG | 0.258 ± 0.038
20 | ATGACACG | 0.238 ± 0.041
21 | AATTGCCT | 0.00671 ± 0.018
22 | CAAACACA | 0.181 ± 0.095
23 | ACGCACAT | 0.277 ± 0.039
24 | ATAGTTAC | 0.181 ± 0.06
25 | CTATGATA | -0.0149 ± 0.015

Row | Sequence | PBM 8-mer E-score
26 | GGTATCTA | -0.022 ± 0.064
27 | ATTATATC | 0.247 ± 0.031
28 | GAATATAA | 0.264 ± 0.023
29 | ATTCTAGA | 0.0758 ± 0.1
30 | AAGATTTG | 0.0326 ± 0.071
31 | AAAAAAAC | 0.236 ± 0.056
32 | ACTTCAAC | 0.11 ± 0.041
33 | AAATACAG | 0.209 ± 0.07
34 | ATATAGTA | 0.281 ± 0.048
35 | CCTGATTA | 0.14 ± 0.042
36 | CCACGCGC | 0.03925 ± 0.00016
37 | AGAATATA | 0.254 ± 0.039
38 | AACTCCAG | -0.117 ± 0.049
39 | ATATTATA | 0.308 ± 0.012
40 | ACATAAAA | 0.229 ± 0.019
41 | TTACTAAA | 0.123 ± 0.07
42 | CATGCACA | 0.317 ± 0.082
43 | CTGCATTA | 0.0657 ± 0.06
44 | CCATAATA | 0.213 ± 0.05
45 | AAGCACGG | -0.0498 ± 0.039
46 | CTACAAAA | 0.0991 ± 0.063
47 | CTATACGA | -0.122 ± 0.029
48 | ACACGTAG | 0.0342 ± 0.052
49 | CCACCGCA | -0.117 ± 0.1
50 | CTTGTATC | 0.0905 ± 0.026

Row | Sequence | PBM 8-mer E-score
51 | GCTCTTTA | 0.0129 ± 0.059
52 | CATAATCA | 0.08 ± 0.021
53 | ACGTTCCT | 0.0666 ± 0.011
54 | AATTTGAA | 0.149 ± 0.027
55 | GTCGCGCA | -0.0658 ± 0.12
56 | ACTCCATC | -0.129 ± 0.053
57 | ACTTGATC | -0.00466 ± 0.064
58 | AATAGGGA | 0.142 ± 0.022
59 | GGCGTACA | -0.082 ± 0.02
60 | GACAACAA | 0.125 ± 0.046
61 | CATGTGTC | 0.117 ± 0.14
62 | ATACACAT | 0.318 ± 0.0071
63 | ACTATGCT | 0.231 ± 0.07
64 | GCATGTGA | 0.236 ± 0.11
65 | GACAATAC | 0.21 ± 0.021
66 | GCAATAAA | 0.0786 ± 0.0037
67 | CGAGAAGA | 0.0468 ± 0.0088
68 | ATGTGTTA | 0.276 ± 0.076
69 | AACAGACG | -0.142 ± 0.096
70 | CACGGGAG | 0.00455 ± 0.05
71 | ATATTAAG | 0.163 ± 0.058
72 | TCGATTAA | 0.261 ± 0.051
73 | ATGGTAAC | 0.26 ± 0.046
74 | GGTGGATA | -0.0515 ± 0.1
75 | CTAATAAG | 0.119 ± 0.044

Row | Sequence | PBM 8-mer E-score
76 | ACTACAAC | 0.268 ± 0.024
77 | AGAGTTCA | -0.124 ± 0.038
78 | CATATATC | 0.171 ± 0.05
79 | AATATGGA | 0.156 ± 0.017
80 | AATTAAGC | 0.191 ± 0.046
81 | AGTAAACA | 0.202 ± 0.092
82 | GCACATGA | 0.256 ± 0.095
83 | AACATGTC | 0.12 ± 0.025
84 | CCGCGAGG | -0.191 ± 0.082
85 | AGTATACA | 0.175 ± 0.1
86 | ACCACGTA | -0.0417 ± 0.022
87 | ACCAATTC | -0.0667 ± 0.11
88 | CGCCCTGA | -0.0272 ± 0.05
89 | AAACCGTC | -0.172 ± 0.074
90 | ACAATACC | 0.237 ± 0.02
91 | ATAAATAT | 0.319 ± 0.01
92 | AGCGTGAG | 0.0998 ± 0.075
93 | AACATACT | 0.0528 ± 0.0084
94 | GCGTTTGA | -0.0646 ± 0.018
95 | CACTACAA | 0.152 ± 0.021
96 | CCGTGATC | -0.311 ± 0.027
97 | CAATCACC | 0.139 ± 0.013
98 | ACATCACT | 0.245 ± 0.095
99 | GGTATACA | 0.109 ± 0.022
100 | AGTATATG | 0.145 ± 0.017

Row | Sequence | PBM 8-mer E-score
101 | CGACCTGC | -0.105 ± 0.063
102 | ACACGTGA | 0.432 ± 0.055
103 | TAACGAGA | 0.263 ± 0.054
104 | ACCGCCTA | -0.0164 ± 0.2
105 | ATTAGTAA | 0.246 ± 0.00033
106 | AATGTCTC | 0.00715 ± 0.052
107 | CCGGTGAC | -0.252 ± 0.12
108 | ATACTTTC | 0.127 ± 0.013
109 | GGGGCGAC | -0.0761 ± 0.044
110 | AACGGCAC | -0.107 ± 0.11
111 | GCGAAATA | 0.104 ± 0.11
112 | GGGGGTGA | -0.107 ± 0.1
113 | CAGAACTA | -0.169 ± 0.18
114 | CATAGTCA | 0.05 ± 0.035
115 | CATAAATC | 0.0804 ± 0.0035
116 | TCATGTAA | 0.112 ± 0.08
117 | ATAACGTA | 0.24 ± 0.0069
118 | CCCGCACG | -0.0959 ± 0.058
119 | ACACATCT | 0.11 ± 0.072
120 | GTTGCGCA | -0.0795 ± 0.002
121 | ATATCATA | 0.253 ± 0.14
122 | CGGTATGA | -0.017 ± 0.021
123 | ATGTGTAG | 0.239 ± 0.068
124 | AACAAAAA | 0.14 ± 0.044
125 | TAGGTTCA | -0.12 ± 0.087

Row | Sequence | PBM 8-mer E-score
126 | GATGTGAC | -0.206 ± 0.059
127 | AAAACCTT | 0.103 ± 0.011
128 | ACAGGTGA | 0.264 ± 0.062
129 | CCAACAGA | -0.00227 ± 0.052
130 | AATAGGTC | -0.0485 ± 0.14
131 | AGCCAATC | -0.047 ± 0.088
132 | TGAAGACA | -0.094 ± 0.12
133 | ATCGTACA | 0.159 ± 0.048
134 | ACGCACAG | -0.11 ± 0.11
135 | GCTCGTTA | 0.0811 ± 0.07
136 | AGAAGCAA | 0.1 ± 0.028
137 | AGCTTAAC | -0.126 ± 0.1
138 | TTAACTAA | 0.184 ± 0.11
139 | GAATAATA | 0.165 ± 0.01
140 | AAGTCACA | 0.029 ± 0.056
141 | AGTATATC | -0.038 ± 0.059
142 | ATATTGAT | 0.25 ± 0.047
143 | AAAACAGC | 0.0469 ± 0.026
144 | CCCTCATA | 0.135 ± 0.065
145 | CTCGGGTC | -0.292 ± 0.04
146 | GTACTAAA | 0.108 ± 0.067
147 | ACGGCACC | -0.104 ± 0.13
148 | AACATACG | 0.278 ± 0.03
149 | AATTGATA | 0.232 ± 0.016
150 | CAGCCTGA | -0.0558 ± 0.092

Row | Sequence | PBM 8-mer E-score
151 | CTTTTATA | 0.184 ± 0.01
152 | CGACGTGC | -0.0517 ± 0.017
153 | ATACGTGA | 0.068 ± 0.019
154 | AATACCTA | 0.214 ± 0.067
155 | ATGTTTAG | 0.222 ± 0.12
156 | ACGTGCAT | 0.33 ± 0.053
157 | ACATGCGC | 0.17 ± 0.0097
158 | ACATTTAA | 0.258 ± 0.14
159 | GCCCTCGA | -0.118 ± 0.0058
160 | ACTTTCAT | 0.0117 ± 0.13
161 | GTACAAAC | 0.116 ± 0.0057
162 | ATCGTAAT | 0.255 ± 0.0089
163 | TAAATATA | 0.246 ± 0.014
164 | GTGCATCA | 0.145 ± 0.039
165 | ACACTGCC | -0.0509 ± 0.054
166 | CCTACACG | 0.00955 ± 0.02
167 | ACCTATAC | 0.0268 ± 0.14
168 | CGTATAGA | 0.0652 ± 0.077
169 | ATAGTAAT | 0.158 ± 0.027
170 | ACACTGTG | 0.0421 ± 0.2
171 | CGACTGCC | -0.163 ± 0.0073
172 | ATATACAA | 0.229 ± 0.069
173 | TCCATGCA | 0.105 ± 0.07
